Among all 150,000 compounds or so, about 6,500 (4.3%) were called active. About 12% were inconclusive and are not listed. The entries come from a sample that favours actives as a whole. A number with no mark means an inactive call. Calls follow the shape of the dose curve; as a rule, active = well fitted inhibition curve with a large enough effect (not every such curve was filed as active); inconclusive = small, poorly fitted or top-dose-only effect, or another doubt; inactive = no such curve, though single readings can be large or run the other way.
Each compound was assayed against 15-hydroxyprostaglandin dehydrogenase [NAD(+)] (Homo sapiens) (UniProt P15428) (assay: qHTS Assay for Inhibitors of HPGD (15-Hydroxyprostaglandin Dehydrogenase)). Conditions: purified HPGD, NADH fluorescence kinetic, PGE2 substrate; activity change, negative = inhibition: hits give low values.
Chain of 15-hydroxyprostaglandin dehydrogenase [NAD(+)] (Homo sapiens) (P15428 whole entry, looked up): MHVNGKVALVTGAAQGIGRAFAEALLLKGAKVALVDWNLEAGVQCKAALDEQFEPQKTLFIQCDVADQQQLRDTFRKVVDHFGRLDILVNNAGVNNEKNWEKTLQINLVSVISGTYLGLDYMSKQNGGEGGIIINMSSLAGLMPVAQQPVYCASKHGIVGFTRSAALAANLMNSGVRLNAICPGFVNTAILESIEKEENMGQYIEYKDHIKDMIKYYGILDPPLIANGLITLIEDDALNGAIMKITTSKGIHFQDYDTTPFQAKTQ
Summary of the method: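 20 nM HPGD preincubated 15 min at room temperature with compound in 50 mM Tris-HCl pH 8, 0.01% Tween 20. Started with 1 mM NAD+ and 30 uM prostaglandin E2; NADH fluorescence (360/450 nm) read 5 times over 30-s intervals, last minus first.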
`C=CCNC(=S)NNC(=O)c1ccc(Br)o1` showed an activity change, negative = inhibition of -14.9%.
In the case of `CCOC(=O)c1[nH]c2c(c1-c1ccccc1)C(=O)CC(c1ccc(Cl)cc1)C2` (stereo not given), the activity change, negative = inhibition is reported as -2.93%.
In the case of `O=C(CCc1ccccc1)Nc1nn[nH]n1`, the activity change, negative = inhibition is reported as -9.52%.
For `COc1cccc(CC(=O)N2CCc3nc(COc4ccccc4)c4c(c3C2)CO[C@@H](C)C4)c1`, the activity change, negative = inhibition was -2.54%.
`CCc1cccc(NC(=O)CCC(=O)O)c1` was tested, and the activity change, negative = inhibition was 6.1%.
Compound `CC(=O)Nc1ccc(S(=O)(=O)NC(C)C(=O)OCC(=O)NC2CCCC2)cc1` (stereo not given) has an activity change, negative = inhibition of -4.32%.
`Cc1cc(C)nc(SCc2ccccc2C#N)n1` gave an activity change, negative = inhibition of -12.7%.
With `O=C(c1ccc(Cl)c(Cl)c1)N1CCCC1` the Potency was 20 µM (active).
With `CN(c1ccc(C(=O)NCc2ccccn2)cc1)S(C)(=O)=O` the activity change, negative = inhibition was -25.1%.
With `CC1CCCCC1NC(=O)CSc1nnc(N)s1` (stereo not given) the Potency was 17.8 µM (active).
With `Cc1cc(C)cc(Oc2nc3c(C)cccn3c(=O)c2/C=C(\C#N)C(=O)NC2CCS(=O)(=O)C2)c1` (stereo not given) the activity change, negative = inhibition was -10.8%.
`CC(OC(=O)c1ccccc1N1C(=O)C2C3CCC(C3)C2C1=O)C(=O)c1ccccc1` (stereo not given) showed an activity change, negative = inhibition of -11.4%.
For `COc1ccc(CNC(=O)CCn2cccc2)cc1`, the activity change, negative = inhibition was -21.6%.
With `O=C(NCc1ccc2c(c1)OCO2)C12CC3CC(CC(C3)C1)C2` the Potency was 31.6 µM (active).
Work on `COc1cc2c3c(c1)/C(=C1/SC(=S)NC1=O)C(=O)N3C(C)(C)C=C2C` yielded an activity change, negative = inhibition of -26.1%.
With `COCCCNC(=S)NC(=O)c1ccccc1` the activity change, negative = inhibition was -5.04%.
For `O=C(NC(Nc1nc2ccc([N+](=O)[O-])cc2s1)(C(F)(F)F)C(F)(F)F)c1ccccc1`, the activity change, negative = inhibition was -5.24%.
Compound `COc1ccc(NC(=S)N2CCCC(CO)C2)c(OC)c1` (stereo not given) has an activity change, negative = inhibition of -2.74%.
Compound `Cc1cc(NS(=O)(=O)c2ccccc2)no1` has an activity change, negative = inhibition of -11.9%.
In the case of `Cn1c(NC(=O)c2ccc3c(c2)OCO3)cc(=O)n(C)c1=O`, the activity change, negative = inhibition is reported as -14.1%.
% is scaled to controls: 0 for no effect and ±100 for the full control effect; potency is read from the fitted curve at half-maximal effect.
